# A selection: hits, their analogues and other compounds. The true share with any hit is near 5.4%.
# MPTP inh: permeability transition pore inhibition; isolated mouse mitochondria, Ca2+ swelling absorbance, 30 min; inhibition, % at 10 µM; actives 1.4% (n = 360,000);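 active = inhibition of 50% or more, scaled per plate between neutral and stimulator controls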
# Calb FLC: C. albicans growth modulation with fluconazole; growth inhibition, % (concentration not given with the values); AID 1979; actives 0.57% (n = 300,000); C. albicans CaCi-2 (fluconazole-resistant clinical isolate) + fluconazole, Alamar Blue growth, 48 h;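 active = growth inhibition above about 58% in most replicates, limit read from the data, passing the limit was not always enough; inconclusive = exactly half the replicates above a set limit; inactive = most replicates below a set limit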;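 note: all wells also contain fluconazole at 8 µg/ml as a sub-toxic cotreatment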
# SKKanGAS inh: inhibitors of SKKanGAS S. pyogenes growth in kanamycin (SK-promoter or general growth effect) | BacTiter-Glo, 6 h | inhibition, % at 7.5 µM | actives 1.3% (n = 300,000) | AID 1662;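 active = mean replicate score, as percent of positive control median, at least 50; inconclusive = mean below 50 but one replicate at or above 50; inactive = mean and every replicate below 50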;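 note: strain carries kanamycin resistance gene driven by streptokinase promoter and grows in 40 µg/ml kanamycin; loss of luminescence reflects streptokinase promoter inhibition or plain growth inhibition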
# Mdm2 MdmX PPI: human Mdm2/MdmX binding inhibition. SaOS-2 split-luciferase Mdm2/MdmX complementation, luminescence. inhibition, % at 8 µM. actives 3% (n = 330,000). AID 485346;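 active = inhibition of at least 50% at 8 µM in the primary screen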
# Target sequence (O15151 whole entry, looked up): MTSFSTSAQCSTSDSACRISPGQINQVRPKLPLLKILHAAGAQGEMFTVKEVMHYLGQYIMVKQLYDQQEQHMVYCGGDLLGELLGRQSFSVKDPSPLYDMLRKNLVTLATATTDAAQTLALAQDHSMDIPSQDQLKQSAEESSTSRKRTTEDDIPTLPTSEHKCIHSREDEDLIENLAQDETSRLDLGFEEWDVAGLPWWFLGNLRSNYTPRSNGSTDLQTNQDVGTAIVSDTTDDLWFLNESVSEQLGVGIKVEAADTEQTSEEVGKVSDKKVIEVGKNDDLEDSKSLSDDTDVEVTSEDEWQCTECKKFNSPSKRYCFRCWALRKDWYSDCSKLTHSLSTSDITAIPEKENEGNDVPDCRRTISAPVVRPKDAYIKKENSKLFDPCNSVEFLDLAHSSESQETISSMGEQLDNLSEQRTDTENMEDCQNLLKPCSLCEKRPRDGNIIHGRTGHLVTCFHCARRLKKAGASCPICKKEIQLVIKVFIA
# Target sequence (Q00987 whole entry, looked up): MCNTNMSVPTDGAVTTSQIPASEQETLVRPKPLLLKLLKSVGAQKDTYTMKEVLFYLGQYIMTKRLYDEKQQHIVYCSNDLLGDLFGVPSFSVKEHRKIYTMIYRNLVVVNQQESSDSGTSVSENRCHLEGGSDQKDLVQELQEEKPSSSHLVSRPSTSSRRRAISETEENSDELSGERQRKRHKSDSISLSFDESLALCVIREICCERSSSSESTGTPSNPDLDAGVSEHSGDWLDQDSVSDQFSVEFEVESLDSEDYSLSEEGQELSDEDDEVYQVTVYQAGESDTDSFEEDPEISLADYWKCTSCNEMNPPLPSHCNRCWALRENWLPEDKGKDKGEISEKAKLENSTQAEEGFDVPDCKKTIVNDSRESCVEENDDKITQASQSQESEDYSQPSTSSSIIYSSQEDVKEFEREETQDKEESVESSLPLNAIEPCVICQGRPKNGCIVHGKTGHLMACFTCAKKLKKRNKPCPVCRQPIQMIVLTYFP
# Beta apoptosis: blocks beta cell apoptosis; INS-1E cytokine-induced death, ATP luminescence, 48 h; percent of positive-control rescue, neutral wells zero; actives 0.8% (n = 300,000); AID 435005; protection from apoptosis, % (no concentration beside the values);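 active = Every replicate reaches about 75%, or at least half do and their mean reaches it too, limit read from the data; inconclusive = At least half of replicates reach the limit but their mean does not; inactive = Under half of replicates reach the limit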;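 note: higher means more ATP so stronger rescue from cytokine killing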
# CSC inhib: cancer stem cell inhibition | cancer stem cell-like cells viability, luminescence | inhibition, % at 7.5 µM | actives 1.1% (n = 300,000) | AID 2717; in the data active = inhibition above about 75%; inconclusive = no clear call, values can overlap the other calls; tested in HMLE shEcad cells
# Mdm2 MdmX conf: human Mdm2/MdmX binding inhibition, confirmed | inhibition, % at 8 µM | actives 55% (n = 10,000) | luminescent assay | shares compounds with Mdm2 MdmX PPI | AID 489028; in the data active = inhibition above about 40%
# Full FLuc ctr: counter-screen for Mdm2/MdmX inhibitors: full-length luciferase; inhibition, % at 8 µM; shares compounds with Mdm2 MdmX PPI; SaOS-2 full-length luciferase counterscreen, luminescence; actives 77% (n = 6,200);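 active = mean inhibition at 8 µM reaching about 37%, which flags the compound as non-specific, limit read from the data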;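 note: p53-null SaOS-2 cells with luciferase driven by a doxycycline-inducible promoter; compound on cells about two nights before reading with doxycycline added after day one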
# A number is an active result; – = inactive; ? = inconclusive; · = no result shown.
SMILES,MPTP inh,Calb FLC,SKKanGAS inh,Mdm2 MdmX PPI,Beta apoptosis,CSC inhib,Mdm2 MdmX conf,Full FLuc ctr
O=C(Nc1nc(-c2ccccc2)cs1)c1cccc([N+](=O)[O-])c1,–,–,–,–,–,–,·,·
Cc1ccc(/C=C2/Sc3ccc(C(=O)NCc4ccccn4)cc3NC2=O)cc1,–,–,–,69.8,–,–,–,·
COc1ccc(CCNC(=O)c2ccccc2NC(=O)CN2CCN(c3ccccc3O)CC2)cc1,–,·,·,53.9,·,·,44.8,97.0
COC(=O)Cn1c2ccc(OC)cc2c2nc3ccccc3nc21,–,?,–,–,–,–,·,·
CCOC(=O)C1(c2ccccc2)CCCNC1=O (stereo unspecified),–,·,·,·,·,·,·,·
O=C(Nc1cccc(-c2cnc3ccccc3n2)c1)c1ccccc1,–,–,–,57,–,–,–,·
O=C1NC[C@@H](CCCCN2C[C@H](Cc3ccccc3)N(CCC3CCCCC3)C(=O)C2=O)N(CCc2ccccc2)C1=O,–,·,·,·,·,·,·,·
CN1/C(=C/C=N/NC(=O)c2ccc([N+](=O)[O-])cc2)C(C)(C)c2ccccc21,–,–,–,–,–,·,·,·
Cc1cccc(NS(=O)(=O)c2ccc(NC(=O)CN(c3cc([N+](=O)[O-])ccc3C)S(C)(=O)=O)cc2)c1,–,–,–,55.0,110.9,95.6,49.1,51.7
Cc1nc2c(OCc3ccc(C#N)cc3)cccn2c1N(C)Cc1cccs1,–,·,·,·,·,·,·,·
C#CCn1c(=NC(=O)c2ccc(S(=O)(=O)N3CCc4ccccc4C3)cc2)sc2cc(S(N)(=O)=O)ccc21,–,–,–,86,104,·,55,–
CCc1ccc2nc(N(CCCN(C)C)C(=O)c3ccc(S(=O)(=O)N4CCc5ccccc5C4)cc3)sc2c1,–,–,–,98.5,–,–,–,·
COc1ccc(C2=NOC3(CC(=O)N(c4ccc(F)cc4)C3=O)C2)cc1 (stereo unspecified),–,–,–,–,–,–,·,·
COc1cc2c(O)c3c(c(-c4ccc5c(c4)OCO5)c2cc1OC)C(=O)OC3,–,82.0,–,73.3,–,90.6,72.2,–
CCCCCCCCCCCCCCCC[N+](C)(C)CC,–,77,101,92,117,101,81,–
O=C(C[C@H]1C[C@H](C(=O)N2CCOCC2)[C@@]2(CCC3CCCC3)c3[nH]c4cc(-c5ccco5)ccc4c3CCN2C1=O)NCCC1=CCCCC1,–,·,·,–,·,·,·,·
COc1ccccc1N=C(C)C1=C(O)CC(c2ccccc2)CC1=O (stereo unspecified),–,–,–,61,–,–,55,79
[O-]C1=N/[N+](=C/c2ccc(Cl)c(Cl)c2)CC1,–,–,–,–,–,–,·,·
CCc1ccc(S(=O)(=O)NCc2csc(-c3ccccc3)n2)s1,–,–,–,–,–,–,·,·
CCOc1cc(/C=C2\CN(C)C/C(=C\c3ccc(O)c(OCC)c3)C2=O)ccc1O,–,–,–,100,–,105,100,–
N/C(=N\OC(=O)c1ccc2ccccc2c1)c1ccccn1,–,–,–,69.6,–,–,49.4,110.8
O=C(O)CSc1cc(NS(=O)(=O)c2cccc([N+](=O)[O-])c2)c2ccccc2c1O,–,–,–,·,·,·,·,·
COc1cccc(NC(=O)CN2CCN(c3ccc(F)cc3)CC2)c1,–,–,–,–,–,–,·,·
Cc1ccnc(NC(=O)Cc2ccc([N+](=O)[O-])cc2)c1,–,–,–,–,–,·,·,·
COc1cc(CCN(C(=O)c2cccc(S(C)(=O)=O)c2)C(CCc2ccccc2)c2nc3ccccc3[nH]2)cc(OC)c1 (stereo unspecified),–,·,·,·,·,·,·,·
SMILES,MPTP inh,Calb FLC,SKKanGAS inh,Mdm2 MdmX PPI,Beta apoptosis,CSC inhib,Mdm2 MdmX conf,Full FLuc ctr
O=C(O)C(Cc1ccccc1)N1C(=O)C=CC1=O (stereo unspecified),–,·,·,·,·,·,·,·
CC(=O)NC(c1ccc(C(C)C)cc1)c1ccc2cccnc2c1O (stereo unspecified),–,–,–,81,90,109,83,–
CCCCOc1ccccc1NC(=O)Cn1c(-c2nonc2N)nc2ccccc21,–,–,–,90,–,–,–,·
CCCOc1ccc(N2C(=O)CC(SC(=N)N3N=C(c4ccccc4)CC3c3ccccc3)C2=O)cc1 (stereo unspecified),–,–,–,60,–,–,–,77
Cc1ccc(-c2[nH]c(-c3ccc(Cl)cc3)nc2SCC(=O)NCC2CCCO2)cc1 (stereo unspecified),–,–,–,–,–,–,·,·
COc1cccc(N2CCN(S(=O)(=O)c3ccc(-c4cnc(C5CC5)o4)cc3)CC2)c1,–,–,–,79,–,–,–,·
CC1CCN(Cc2csc(N)n2)CC1,–,–,–,–,–,–,·,·
COc1ccc(-c2csc(NC(=O)CCn3cnc4ccccc4c3=O)n2)cc1OC,–,–,–,58,–,–,–,·
COc1ccc(C(=O)CSc2nnc(CNC(=O)c3ccccc3)n2C)cc1,–,–,–,–,–,–,·,·
CCc1nnc(NC(=O)c2ccc3ccccc3n2)s1,–,–,–,–,–,–,·,·
CCOC(=O)C(C(=O)OCC)C(C(=O)OCC)N1CCOCC1 (stereo unspecified),–,–,–,100,·,–,–,·
COc1cc(/C=C2/SC(=Nc3ccc(O)cc3)NC2=O)cc(OC)c1O,–,–,–,62,·,·,61,62
CCN(CC)S(=O)(=O)c1cccc(C(=O)/C=C2/N(C)c3ccccc3C2(C)C)c1,–,–,–,–,–,–,·,·
O=c1[nH]c(=O)n(Cc2ccccc2)c2nc(-c3ccco3)cc(C(F)(F)F)c12,–,–,–,53,–,–,–,·
CC(=O)OCC1(C)CN(c2ccccc2)N(C(=O)c2ccc(C(C)(C)C)cc2)C1=O (stereo unspecified),–,–,–,·,·,·,·,·
O=[N+]([O-])c1ccc(NC(c2ccccc2)c2ccc3cccnc3c2O)cc1 (stereo unspecified),–,·,·,·,·,·,·,·
Cc1cccc(CSc2cccc3cccnc23)c1,–,–,–,51,–,–,67,37
COc1ccc(CN2C(=O)CSCC2=O)cc1OC,–,–,–,–,–,–,·,·
O=C(NCc1ccccc1)c1nc[nH]c1C(=O)N1CCN(c2ccccc2)CC1,–,·,·,–,–,–,·,·
Cc1cc([N+](=O)[O-])ccc1-c1ccc(/C=N/NC(=O)c2ccc(Br)o2)o1,–,–,–,95,–,88,–,·
CC12CCC3C(CCC4CC(O)CCC43C)C1CC(O)C2 (stereo unspecified),–,·,·,·,·,·,·,·
CC(=O)Nc1cccc(NC(=O)c2cc(-c3cccnc3)nc3ccc(Br)cc23)c1,–,–,–,68,–,–,73,90
C=C(C)CCC1(C)NC(=O)N(c2ccccc2)N1 (stereo unspecified),–,–,–,–,–,–,·,·

# High-throughput results as filed in PubChem BioAssay.
